TRHR agonist-1 – TRH receptor (human) agonism; activation, % at 2 µM; actives 0.18% (n = 360,000); TRHR cells, calcium flux fluo-8, FDSS agonist mode; in the data active = activation above about 30%; note: 0% is about no effect
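TRHR-expressing cells loaded with fluo-8 calcium dye; 23 nL library compound pin-transferred, kinetic FDSS fluorescence (Ex 480/Em 530) recorded about 180 s for agonist-induced calcium release, before a 10 nM TRH EC20 addition for potentiator mode.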
TRPML1 ag – human mucolipin-1 channel agonism; TRPML1-expressing cells, Ca2+ dye fluorescence, FDSS; activation, % (no concentration beside the values); actives 0.12% (n = 410,000); AID 624414; in the data active = activation above about 50%; inconclusive = mostly about 30% to 49%; note: 0% is about no effect
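TRPML1-DL cells, Tet-induced overnight (~16 h, 37 degrees C), loaded 45-90 min at room temperature with Ca8 no-wash calcium dye plus quencher. FDSS fluorescence: 10 s baseline, compound pin-transfer, 110 s agonist read, then EC80 54-4 (4uM final) and 110 s antagonist read.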
PTAP TSG101 blk – blocks PTAP/TSG101 interaction to inhibit HIV-1 budding; Q99816; Fluorescence polarization, FITC-PTAP peptide / Tsg101 binding; Potency, µM (series often up to 115 µM), inactives show top-dose activity change, negative = inhibition, usual class: inhibitors; 340,000 tested, under 10 active; AID 493005; active = well fitted inhibition curve with a large enough effect in the main read-out, with a control signal flat, not every such curve was filed as active; inconclusive = small, poorly fitted or top-dose-only effect, or effect the other way, or a change in a side signal; inactive = no such curve, though single readings can be large or run the other way; note: potency is the fitted concentration of half-maximal effect; % of control where 0% means no effect
Target sequence (Q99816 whole entry, looked up): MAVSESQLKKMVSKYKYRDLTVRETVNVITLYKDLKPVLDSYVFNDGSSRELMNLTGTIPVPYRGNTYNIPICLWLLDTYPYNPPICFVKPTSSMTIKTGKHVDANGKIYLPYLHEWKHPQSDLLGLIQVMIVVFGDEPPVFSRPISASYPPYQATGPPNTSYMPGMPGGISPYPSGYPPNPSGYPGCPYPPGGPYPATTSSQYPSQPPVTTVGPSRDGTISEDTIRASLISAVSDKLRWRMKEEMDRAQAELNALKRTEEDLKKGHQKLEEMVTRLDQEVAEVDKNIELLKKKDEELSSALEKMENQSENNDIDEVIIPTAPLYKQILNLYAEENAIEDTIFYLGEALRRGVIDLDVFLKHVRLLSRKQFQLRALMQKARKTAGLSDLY
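FP read-out: FITC-PTAP peptide, 50 nM final, binding Tsg101 binding domain, 10 uM final; 20 min, r.t.; 10 mM HEPES pH 7.5, 0.15 M NaCl, 0.01% Tween 20, 3 mM EDTA, 0.1 mM TCEP.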
TRPML1 inh – human mucolipin-1 channel inhibition; Q9GZU1; TRPML1-inducible cells, Ca2+ dye fluorescence, FDSS; active compounds read low; inhibition of EC80 agonist-evoked calcium signal; activity change, negative = inhibition, % (no concentration beside the values); actives 0.02% (n = 390,000); in the data active = activity change below about -50%; inconclusive = between about -30% and that limit;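 note: stimulus is agonist 54-4 at its EC80 concentration; % is set by controls: 0 for no effect and ±100 for the full control effect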
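Tet-induced TRPML1-DL cells loaded with Ca8 no-wash calcium dye were read kinetically on FDSS. Compound addition was followed by EC80 agonist 54-4 (4 uM final); inhibition was read over 110 s.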
TRHR enhancer-1 – allosterically enhances the human TRH receptor. enhancement, % at 2 µM. AID 493056. actives 0.66% (n = 360,000). P34981. TRHR cells, fluo-8 calcium fluorescence, EC20 TRH enhancement; in the data active = enhancement above about 30%; note: 0% is about no effect
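Enhancer read-out: after compound pinning and an initial kinetic agonist-mode read, an EC20 of TRH (10 nM final) was injected and fluo-8 calcium signal (Ex 480/Em 530) followed at 1 s/cycle for 100 cycles in TRHR-expressing cells.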
TRHR enhancer-2 – human TRH receptor allosteric enhancement confirmation; activity change, negative = inhibition, % at 46.1 µM; TRH receptor cell assay, enhancer confirmation qHTS; shares compounds with TRHR enhancer-1; 970 tested, under 10 active;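 note: compound effect scored on response to added TRH at EC20 of 10 nM; 0% is about no effect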
TRHR agonist-2 – human TRH receptor agonism confirmation; shares compounds with TRHR enhancer-1; TRHR-expressing cells, agonist activation read-out; Potency, µM (series often up to 46.1 µM), for inactives: at the top dose activation, most hits filed as activators; actives 8% (n = 970); AID 493078; note: potency is the fitted concentration of half-maximal effect; 0% is about no effect; nearly all actives have a fitted effect of over 75% in size
Numbers without * were called inactive. A selection: hits, their analogues and other compounds. The true share with any hit is near 0.81%. Unless noted, calls come from the whole dose curve; as a rule, active = well fitted curve in the direction sought with a large enough effect; inconclusive = small, poorly fitted or top-dose-only effect, or another doubt; inactive = no such curve, though single readings can be large; an effect the other way counts as inactive or inconclusive.

Results for Cn1c(SCC(=O)NCc2ccco2)nnc1-c1ccc(S(=O)(=O)N2CCOCC2)cc1 ?
TRHR agonist-1: 0; TRPML1 ag: 5; PTAP TSG101 blk: -5%; TRPML1 inh: -2; TRHR enhancer-1: 47*; TRHR enhancer-2: -3; TRHR agonist-2: -1%

What do the screens show for `NC(=O)C1CCN(C(=O)c2ccc3ccccc3c2)CC1`?
TRHR agonist-1: 0; TRPML1 ag: -1; PTAP TSG101 blk: 0%; TRPML1 inh: 23; TRHR enhancer-1: -1

What do the screens show for `Cc1cc(NC(=O)C2C3C(=O)N(c4cccnc4)C(C(=O)NC(C)(C)C)C34C=CC2(C)O4)no1` (configuration not stated)?
TRHR agonist-1: 0; TRPML1 ag: 0; PTAP TSG101 blk: 0%; TRPML1 inh: 15; TRHR enhancer-1: 42*; TRHR enhancer-2: 2; TRHR agonist-2: 5%

What do the screens show for `Cc1cc(Cn2cnc3c(cnn3C(C)(C)C)c2=O)ccc1F`?
TRPML1 ag: 1; TRPML1 inh: -22

What do the screens show for `Cn1c(CN2CCCC2)nc2cc(NC(=O)c3ccco3)ccc21`?
TRHR agonist-1: 0; TRPML1 ag: 0; PTAP TSG101 blk: -10%; TRPML1 inh: 3; TRHR enhancer-1: 55*; TRHR enhancer-2: -3; TRHR agonist-2: -1%

What do the screens show for `Oc1ccc2ccccc2c1/C=N/Nc1nnc(-c2ncc[nH]2)c2ccccc12`?
TRHR agonist-1: 46*; TRPML1 ag: 2; PTAP TSG101 blk: -4%; TRPML1 inh: -3; TRHR enhancer-1: 13; TRHR enhancer-2: inconclusive; TRHR agonist-2: 23µM*

How did COc1ccc(-c2[nH]ncc2CN2CCCN(c3ccccc3)CC2)c(F)c1 do in these assays?
TRHR agonist-1: 1; TRPML1 ag: 0; PTAP TSG101 blk: -2%; TRPML1 inh: 0; TRHR enhancer-1: -4

How did CS/C(=C\[N+](=O)[O-])Nc1ccc(OC(F)(F)F)cc1 do in these assays?
TRHR agonist-1: 1; TRPML1 ag: 0; PTAP TSG101 blk: -3%; TRPML1 inh: 4; TRHR enhancer-1: 43*; TRHR enhancer-2: -3; TRHR agonist-2: inconclusive

Results for O=C(N/N=C/c1ccc(Cl)cc1Cl)c1ccncc1 ?
TRHR agonist-1: -2; PTAP TSG101 blk: -4%; TRHR enhancer-1: 6

What do the screens show for `C/C=C/c1cc(CN2CCN(c3ccccc3)CC2)c(O)c(OC)c1`?
TRHR agonist-1: 2; TRPML1 ag: 2; PTAP TSG101 blk: -3%; TRPML1 inh: 32; TRHR enhancer-1: 42*; TRHR enhancer-2: -3; TRHR agonist-2: -1%

What do the screens show for `O=c1c2ccccc2c(/C=N/NS(=O)(=O)c2ccccc2)c(O)n1-c1ccccn1`?
TRHR agonist-1: 32*; TRPML1 ag: 14; PTAP TSG101 blk: 17%; TRPML1 inh: 10; TRHR enhancer-1: 27; TRHR enhancer-2: -6; TRHR agonist-2: 4%

What do the screens show for `CC1CCCN(C(=O)Cn2nnc(-c3ccc(S(C)(=O)=O)cc3)n2)C1` (configuration not stated)?
TRHR agonist-1: 0; TRPML1 ag: 0; PTAP TSG101 blk: -4%; TRPML1 inh: -10; TRHR enhancer-1: 41*; TRHR enhancer-2: -3; TRHR agonist-2: -1%

How did COc1cc2nc(CCNCc3ccccc3)nc(NC3CCN(C)CC3)c2cc1OC do in these assays?
TRPML1 ag: 0

How did CCCCCCCCN1[C@@H](CC(=O)OC)c2ccc(/C=C/C(=O)OC)cc2S1(=O)=O do in these assays?
TRPML1 ag: -1

How did COc1ccc(Cl)c(Cn2cnc3c(cnn3C(C)(C)C)c2=O)c1F do in these assays?
TRPML1 ag: 3; TRPML1 inh: -11

Source: PubChem BioAssay (National Center for Advancing Translational Sciences (NCATS))
